The source of these data is PubChem BioAssay (NCI).

The panel holds about 79,000 compounds, 15% with a hit somewhere; the sample as a whole holds those more often. A number with no mark means an inactive call. Rule as the data show it: active = growth inhibition above about 70%; inactive = the rest.

The assay in a line: NCI Yeast Anticancer Drug Screen. Data for the bub3 strain (AID 167). The following applies: S. cerevisiae bub3 mutant strain, at 50.0 µM, stronger effect = higher value. Summed up: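 Inhibition values come from growth of compound-treated mutant yeast normalised to vehicle-treated controls.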
For `O=C(Cn1c2c(c3ccccc31)CCCC2)N1CCCC1`, the growth inhibition was 7.05%.
As for `O=[N+]([O-])c1cc(Br)ccc1N1CCCCC1`, the figure is 17.9%.
Next, `COCc1cc(=O)c(OC)cn1CCO`: 0%; `CCn1c(C)cc(=NC(=O)c2ccccc2O)n1-c1ccccc1`: 21%; `CC(C)c1ccc(O)c(Cc2cc(C(C)C)cc(Cc3cc(C(C)C)ccc3O)c2O)c1`: 1.1%.
As to `O=C(CBr)OCCC1CCCCC1`, the growth inhibition was 3.05%.
As to `C=CCOC(=O)C1CC=CCC1C(=O)OCC=C` (stereo unspecified), the growth inhibition is -3.95%.
As for `CC(=O)Nc1ccc(Sc2ccc(NC(C)=O)cc2O)c(O)c1`, the figure is 14.7%; as for `CC1(C)OC2C(C3N(c4ccccc4)CCN3c3ccccc3)OC(n3ccc(=O)[nH]c3=O)C2O1` (stereo unspecified), -2.5%.
Regarding `CCOC(=O)CCCN1CCC=C(C#N)C1`, the growth inhibition was 13%.
As for `COC(=O)C(Cc1nc2ccccc2[nH]c1=O)C(NO)C(=O)Nc1c(Cl)cc([N+](=O)[O-])cc1Cl` (stereo unspecified), the figure is 22.2%; as for `CC12CC(=O)OC(Cc3ccccc31)O2` (stereo unspecified), -63.6%; as for `CC(C)CCC[C@@H](C)[C@H]1CC[C@H]2[C@@H]3CC[C@H]4OC(=O)CC[C@]4(C)[C@H]3CC[C@]12C`, -27.7%.
As for `Cn1ccc(=O)c2ccccc21`, the figure is 6.1%; as for `COc1c(C)c2c(c(C)c1Cl)Oc1c(C=O)c(O)c(Cl)c(C)c1C(=O)O2`, 29.4%; as for `CN1N=C(c2ccccc2)C(C(c2ccccc2[N+](=O)[O-])C2C(=O)N(C)N=C2c2ccccc2)C1=O` (stereo unspecified), -3.4%.
